Assay results as given in PubChem BioAssay (Tox21).
Inconclusive results are not listed. Active and inactive are the calls of the source. Unless noted, the call rests on the fitted dose curve.

Columns and labels:
[1] = Nuclear factor erythroid 2-related factor 2/antioxidant responsive element (Nrf2/ARE) small molecule agonists: qHTS cell viability counter screen in human keratinocytes (AID 1919968; active means well fitted curve in the direction sought with a large enough effect in the repeat runs; an effect the other way counts as inactive or inconclusive; further: nearly all actives have a fitted effect of over 55% in size)
How it was run: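 KeratinoSens cells (HaCaT keratinocytes stably carrying an ARE-luciferase reporter) were seeded at 1,500 cells/well and rested 5 h at 37 C/5% CO2. They were then exposed to compounds in DMSO for 23 h. Viability was read by CellTiter-Fluor fluorescence after 1 h.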

[2] = Nuclear factor erythroid 2-related factor 2/antioxidant responsive element (Nrf2/ARE) small molecule agonists: luciferase reporter gene qHTS assay in human keratinocytes (AID 1919969); further: nearly all actives have a fitted effect of over 35% in size
[3] = target: Gonadotropin-releasing hormone receptor (Homo sapiens) (UniProt P30968); assay: Human gonadotropin-releasing hormone receptor (GnRHR) small molecule agonists, calcium flux assay in GnRHR-HEK293 cells (AID 1920063); further: nearly all actives have a fitted effect of over 35% in size
Sequence of Gonadotropin-releasing hormone receptor (Homo sapiens) (P30968 whole entry, looked up): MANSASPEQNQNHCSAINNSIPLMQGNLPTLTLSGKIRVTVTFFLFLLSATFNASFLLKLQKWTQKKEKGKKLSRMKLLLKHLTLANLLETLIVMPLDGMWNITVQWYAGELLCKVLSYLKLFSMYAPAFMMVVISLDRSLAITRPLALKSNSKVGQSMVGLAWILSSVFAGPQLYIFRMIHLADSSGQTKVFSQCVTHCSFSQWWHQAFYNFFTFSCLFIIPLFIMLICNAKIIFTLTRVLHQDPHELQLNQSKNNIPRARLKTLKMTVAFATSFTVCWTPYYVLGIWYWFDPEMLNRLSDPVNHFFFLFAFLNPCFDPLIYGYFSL
How it was run: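 HEK293 cells stably expressing human GnRHR were plated 18 h at 37 °C, loaded with calcium dye 1 h at 37 °C, then given compound in agonist mode; fluorescence (Ex/Em 480/540) read kinetically for 3 min at 1 s intervals.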

[4] = target: KiSS-1 receptor (Homo sapiens) (UniProt Q969F8); assay: Human kisspeptin (KISS1R) small molecule agonists, calcium flux assay in KISS1R-HEK293 cells (AID 1920064; active means well fitted curve in the direction sought with a large enough effect in the repeat runs; an effect the other way counts as inactive or inconclusive)
Sequence of KiSS-1 receptor (Homo sapiens) (Q969F8 whole entry, looked up): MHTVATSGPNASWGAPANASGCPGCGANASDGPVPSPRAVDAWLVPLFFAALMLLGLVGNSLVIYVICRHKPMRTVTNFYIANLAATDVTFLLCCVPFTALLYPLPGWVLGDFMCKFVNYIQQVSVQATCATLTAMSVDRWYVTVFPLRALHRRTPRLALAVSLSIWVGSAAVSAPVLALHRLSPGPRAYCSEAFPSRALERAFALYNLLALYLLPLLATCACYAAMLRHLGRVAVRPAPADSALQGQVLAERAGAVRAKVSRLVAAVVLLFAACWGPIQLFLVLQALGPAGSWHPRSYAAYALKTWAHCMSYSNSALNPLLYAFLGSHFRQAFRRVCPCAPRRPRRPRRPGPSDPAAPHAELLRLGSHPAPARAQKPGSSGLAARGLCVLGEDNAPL
How it was run: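 HEK293 cells stably expressing human KISS1R were plated 18 h at 37 °C, loaded with calcium dye for 1 h at 37 °C, then given compound by pin tool. Fluorescence (Ex/Em 480/540) was read kinetically for 3 min.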

[5] = G protein-coupled receptor (GPCR) small molecule agonists, calcium flux assay: HEK293 wild type cell line counter screen (AID 1920065)
How it was run: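 Cells were plated and cultured 18 h at 37 C/5% CO2, then loaded with calcium dye for 1 h at 37 C. Compounds in DMSO were pin-transferred in agonist mode, and fluorescence (Ex/Em 480/540) was read kinetically for 3 min at 1 s intervals.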

[6] = p53 small molecule agonists, cell-based qHTS assay with human liver microsomes (AID 1963577)
How it was run: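 Fluorescence of the beta-lactamase reporter in p53RE-bla cells, detected with LiveBLAzer substrate (2 h, room temperature, dark), served as the read-out after 16 h compound exposure at 37 C with human liver microsomes and NADPH, each 0.5 mg/mL final.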

[7] = p53 small molecule agonists, cell-based qHTS assay with rat liver microsomes (AID 1963578)
How it was run: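 Cells carrying a p53 response element–beta-lactamase reporter were plated and rested 5 h, then dosed with compound in DMSO plus rat liver microsomes and NADPH, each at 0.5 mg/mL final. After 16 h at 37 C, LiveBLAzer substrate was added for 2 h.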

[8] = p53 small molecule agonists, cell-based qHTS assay with human liver microsomes: qHTS cell viability counter screen (AID 1963579); further: nearly all actives have a fitted effect of over 45% in size
How it was run: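 Cytotoxicity counter screen: p53RE-bla, 4,000 cells/well; 5 h settle, 37 C/5% CO2; cpd + HLM 0.5 mg/mL + NADPH 0.5 mg/mL (final); 16 h, 37 C; CellTiter-Glo, 30 min RT, luminescence.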

[9] = p53 small molecule agonists, cell-based qHTS assay with rat liver microsomes: qHTS cell viability counter screen (AID 1963580); further: nearly all actives have a fitted effect of over 45% in size
How it was run: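 Viability is assessed in parallel with the p53 reporter read: HCT-116 p53RE-bla cells receive compounds plus rat microsomes and NADPH (0.5 mg/mL final apiece), incubate 16 h at 37 C, and then CellTiter-Glo luminescence is recorded.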

[10] = p53 small molecule agonists, cell-based qHTS assay: qHTS cell viability counter screen (AID 1963581); further: nearly all actives have a fitted effect of over 45% in size
How it was run: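 p53RE-bla HCT-116 cells were exposed to compounds for 16 h at 37 C; after the beta-lactamase FRET read in the same wells, CellTiter-Glo was added and luminescence (intracellular ATP) read after 30 min at room temperature.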

[11] = p53 small molecule agonists, cell-based qHTS assay (AID 1963582; active means well fitted activation curve with a large enough effect in the signal ratio in the repeat runs, not every such curve was filed as active; the % refers to the signal ratio)
How it was run: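 p53RE-bla beta-lactamase reporter cells rested 5 h at 37 C/5% CO2, then received compounds in DMSO by pin transfer and were incubated 16 h at 37 C. LiveBLAzer B/G FRET substrate was loaded for 2 h at room temperature before fluorescence reading.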

[12] = target: 5-hydroxytryptamine receptor 2A (Homo sapiens) (UniProt P28223); assay: 5-hydroxytryptamine receptor 2A (HTR2A) small molecule antagonists, cell-based qHTS assay (AID 1963586); further: nearly all actives have a fitted effect of over 45% in size
Sequence of 5-hydroxytryptamine receptor 2A (Homo sapiens) (P28223 whole entry, looked up): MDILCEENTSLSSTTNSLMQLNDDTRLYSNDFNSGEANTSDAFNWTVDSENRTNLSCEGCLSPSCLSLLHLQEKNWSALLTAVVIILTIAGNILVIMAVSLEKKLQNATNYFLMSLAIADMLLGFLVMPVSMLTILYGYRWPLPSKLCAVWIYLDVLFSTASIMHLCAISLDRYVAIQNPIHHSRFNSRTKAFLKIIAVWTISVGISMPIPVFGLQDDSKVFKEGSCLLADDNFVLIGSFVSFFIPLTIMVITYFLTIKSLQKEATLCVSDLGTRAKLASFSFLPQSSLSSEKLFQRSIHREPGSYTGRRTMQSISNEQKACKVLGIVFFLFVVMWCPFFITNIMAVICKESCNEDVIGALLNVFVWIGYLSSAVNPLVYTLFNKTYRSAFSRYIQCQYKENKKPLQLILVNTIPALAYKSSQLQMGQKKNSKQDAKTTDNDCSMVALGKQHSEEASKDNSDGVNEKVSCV
How it was run: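 Antagonist-mode intracellular calcium assay: DOI (4 nM) added after 5 min compound pre-incubation at room temperature to dye-loaded HTR2A-CHO cells. Fluorescence followed for 3 min, sampled every second.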

[13] = target: 5-hydroxytryptamine receptor 2A (Homo sapiens) (UniProt P28223); assay: 5-hydroxytryptamine receptor 2A (HTR2A) small molecule agonists, cell-based qHTS assay (AID 1963587); further: nearly all actives have a fitted effect of over 30% in size
How it was run: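 CHO cells stably expressing human HTR2A, plated 18 h, loaded with calcium dye 1 h at 37 C. Agonist mode: compounds added and intracellular calcium fluorescence recorded kinetically for 2 min at 1 sec intervals.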

[14] = target: Muscarinic acetylcholine receptor M1 (Homo sapiens) (UniProt P11229); assay: Cholinergic receptor muscarinic 1 (CHRM1) small molecule antagonists, cell-based qHTS assay (AID 1963588); further: nearly all actives have a fitted effect of over 40% in size
Sequence of Muscarinic acetylcholine receptor M1 (Homo sapiens) (P11229 whole entry, looked up): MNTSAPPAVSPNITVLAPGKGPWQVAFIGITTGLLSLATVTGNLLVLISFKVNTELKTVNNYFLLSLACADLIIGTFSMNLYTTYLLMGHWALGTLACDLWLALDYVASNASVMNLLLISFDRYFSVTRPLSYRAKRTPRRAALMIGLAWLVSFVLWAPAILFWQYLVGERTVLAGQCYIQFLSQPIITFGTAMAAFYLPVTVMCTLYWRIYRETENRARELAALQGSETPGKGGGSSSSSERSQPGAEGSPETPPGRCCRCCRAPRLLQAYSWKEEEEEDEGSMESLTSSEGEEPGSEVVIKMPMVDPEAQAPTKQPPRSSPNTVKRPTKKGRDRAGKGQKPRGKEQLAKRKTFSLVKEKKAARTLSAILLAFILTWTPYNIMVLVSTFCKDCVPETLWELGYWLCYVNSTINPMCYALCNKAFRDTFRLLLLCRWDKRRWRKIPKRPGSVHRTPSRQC
How it was run: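 CHRM1-CHO calcium-flux assay, antagonist mode. Cells were seeded 18 h, dye-loaded 1 h at 37 C and given compound for 5 min at RT, then acetylcholine was added at 50nM. FDSS fluorescence was read 3 min; 15 concentrations, three runs.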

[15] = target: Muscarinic acetylcholine receptor M1 (Homo sapiens) (UniProt P11229); assay: Cholinergic receptor muscarinic 1 (CHRM1) small molecule agonists, cell-based qHTS assay (AID 1963589); further: nearly all actives have a fitted effect of over 35% in size
How it was run: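 CHO cells stably expressing human CHRM1, seeded 18 h at 37 C/5% CO2, dye-loaded 1 h at 37 C, then given compound in agonist mode; intracellular calcium fluorescence read kinetically at 1 s intervals. Fifteen concentrations, three independent runs.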

[16] = cAMP Responsive Elements (CRE) small molecule agonists, cell-based qHTS assay (AID 1963590)
How it was run: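 CRE-bla HEK 293T cells in DMEM with 10% dialyzed FBS, NEAA, pyruvate and 25 mM HEPES were plated 18 h at 37 C/5% CO2, then exposed to compounds in DMSO for 3 h before LiveBLAzer B/G FRET substrate addition.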

[17] = cAMP Responsive Elements (CRE) small molecule antagonists, cell-based qHTS assay (AID 1963591; active means well fitted inhibition curve with a large enough effect in the signal ratio in the repeat runs, not every such curve was filed as active; the % refers to the signal ratio)
How it was run: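 CRE-bla HEK293T cells were plated 18 h at 37 °C/5% CO2, pinned with compound in DMSO, then stimulated with NKH477 at 0.25 uM final for 3 h. LiveBLAzer B/G FRET substrate was added and plates incubated 2 h at room temperature.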

[18] = target: Beta-2 adrenergic receptor (Homo sapiens) (UniProt P07550); assay: Adrenergic beta2 receptor (ADRB2) small molecule antagonists, cell-based qHTS assay (AID 1963592); further: series mostly up to about 92 µM; nearly all actives have a fitted effect of over 50% in size
Sequence of Beta-2 adrenergic receptor (Homo sapiens) (P07550 whole entry, looked up): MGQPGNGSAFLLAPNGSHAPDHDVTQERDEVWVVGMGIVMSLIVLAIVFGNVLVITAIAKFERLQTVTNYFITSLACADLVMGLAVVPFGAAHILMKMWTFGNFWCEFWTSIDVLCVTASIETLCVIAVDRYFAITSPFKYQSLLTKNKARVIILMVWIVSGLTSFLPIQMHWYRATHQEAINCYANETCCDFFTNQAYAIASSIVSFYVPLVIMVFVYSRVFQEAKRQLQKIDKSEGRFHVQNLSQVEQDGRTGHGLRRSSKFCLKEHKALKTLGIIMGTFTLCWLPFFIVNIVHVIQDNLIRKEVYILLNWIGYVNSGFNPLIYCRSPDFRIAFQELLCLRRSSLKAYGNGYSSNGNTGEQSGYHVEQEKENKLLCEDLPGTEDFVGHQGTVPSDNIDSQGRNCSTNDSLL
How it was run: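 Cells (CHO, stable ADRB2 overexpression) incubated 18-20hr at 37C; compounds added from DMSO; agonist mix (1nM isoproterenol, 100uM IBMX, 25uM Ro-20-1724) added; 0.5hr RT; d2-cAMP and anti-cAMP-cryptate added; 1hr RT; 665/615 nm read.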

[19] = target: D(2) dopamine receptor (Homo sapiens) (UniProt P14416); assay: Dopamine D2 receptor (DRD2) small molecule agonists, cell-based qHTS assay (AID 1963594); further: nearly all actives have a fitted effect of over 35% in size
Sequence of D(2) dopamine receptor (Homo sapiens) (P14416 whole entry, looked up): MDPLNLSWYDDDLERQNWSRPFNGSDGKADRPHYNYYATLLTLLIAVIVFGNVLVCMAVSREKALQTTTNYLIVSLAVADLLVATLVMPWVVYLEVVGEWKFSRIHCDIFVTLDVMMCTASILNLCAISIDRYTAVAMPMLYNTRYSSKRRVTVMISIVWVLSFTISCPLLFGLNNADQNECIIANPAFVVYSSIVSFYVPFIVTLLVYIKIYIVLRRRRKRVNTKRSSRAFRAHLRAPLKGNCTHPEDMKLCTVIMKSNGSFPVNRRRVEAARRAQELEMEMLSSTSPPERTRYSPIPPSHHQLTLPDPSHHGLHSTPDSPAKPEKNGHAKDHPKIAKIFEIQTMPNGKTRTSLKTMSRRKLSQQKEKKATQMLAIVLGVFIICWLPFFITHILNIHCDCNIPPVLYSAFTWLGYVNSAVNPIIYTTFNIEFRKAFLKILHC
How it was run: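 HEK293 cells stably expressing human DRD2, pre-treated with PDE inhibitor Ro20-1724 (0.1 mM final) and compound 10 min at room temperature, then stimulated with NKH477 (200nM […]) for 30 min. cAMP read by HTRF (665/620 nm).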

[20] = target: D(2) dopamine receptor (Homo sapiens) (UniProt P14416); assay: Dopamine D2 receptor (DRD2) small molecule antagonists, cell-based qHTS assay (AID 1963595; active means well fitted inhibition curve with a large enough effect in the signal ratio in the repeat runs, with a control signal flat; the % refers to the signal ratio)
How it was run: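 HEK293 cells stably expressing DRD2, preincubated with 0.1 mM Ro20-1724 and compounds 10 min, were stimulated with 200 nM NKH477 plus 12 nM quinpirole for 30 min at room temperature; cAMP measured by HTRF (665/620 nm).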

Measured: Potency

COc1cccc(OC)c1
inactive: all assays above

O=c1[nH]c2ccccc2c(=O)n1CCCl
inactive: all assays above

O=C(c1ccccc1)C1(O)CCCCC1
inactive: all assays above

CCCC(C)C(O)CC (stereo not given)
inactive: all assays above

CNC1(C)C2CCC(C2)C1(C)C (stereo not given)
inactive: all assays above

O=C1NC(c2ccccc2)(c2ccccc2)C(=O)N1COP(=O)(O)O
inactive: all assays above

NCC1(Cc2noc(=O)[nH]2)CCCCC1
inactive: all assays above

COC(=O)c1cc(Cl)ccc1NS(=O)(=O)C(F)(F)F
inactive: all assays above
